Luciferase inh – inhibitors of firefly luciferase; P08659; purified firefly luciferase, luminescence, 8 min; Potency, µM (doses to about 57.1 µM), inactives show top-dose activity change, negative = inhibition, most hits filed as inhibitors; 72,000 tested, 2.2% active; AID 411; also: % is scaled to controls: 0 for no effect and ±100 for the full control effect; nearly all actives have a fitted effect of over 40% in size
Target sequence (P08659 whole entry, looked up): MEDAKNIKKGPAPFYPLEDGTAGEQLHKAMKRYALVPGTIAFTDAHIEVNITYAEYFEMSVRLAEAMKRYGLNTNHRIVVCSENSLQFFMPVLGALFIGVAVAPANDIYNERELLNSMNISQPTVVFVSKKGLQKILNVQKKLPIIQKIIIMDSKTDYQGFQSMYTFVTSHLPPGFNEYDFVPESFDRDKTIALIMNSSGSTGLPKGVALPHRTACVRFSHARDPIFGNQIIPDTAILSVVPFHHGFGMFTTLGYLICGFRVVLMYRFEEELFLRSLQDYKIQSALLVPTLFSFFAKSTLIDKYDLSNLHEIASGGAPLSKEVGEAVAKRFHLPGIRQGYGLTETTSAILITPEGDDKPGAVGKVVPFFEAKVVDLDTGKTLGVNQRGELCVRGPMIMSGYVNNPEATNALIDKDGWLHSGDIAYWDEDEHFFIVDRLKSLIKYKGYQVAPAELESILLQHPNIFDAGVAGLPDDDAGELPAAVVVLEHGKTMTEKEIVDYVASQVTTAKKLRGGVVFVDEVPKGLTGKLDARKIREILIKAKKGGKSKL
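qHTS concentration-response profiling: light output of P. pyralis luciferase with luciferin and 10 uM ATP, imidazole buffer pH 7.2. Read by luminescence after 8-min room-temperature incubation.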
Tau fil binding – binds recombinant human tau filaments; recombinant tau filaments, thioflavin S fluorescence, 15 h; filaments grown with octadecylsulfate alongside compound; P10636; Potency, µM (series often up to 57.1 µM), for inactives: at the top dose activity change, negative = inhibition; 71,000 tested, 2% active;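 also: % is scaled to controls: 0 for no effect and ±100 for the full control effect; actives lower thioflavin S fluorescence by blocking filaments or displacing dye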
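His-tagged recombinant human tau (exons 2, 3 and 10 included), 1 uM, was induced to fibrillize by 30 uM sodium octadecylsulfate with compound present. After 15 h at 37 C, thioflavine S fluorescence (ex 450, em 510 nm) was read.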
p53ts 32C tox – cytotoxicity in p53ts cells at permissive temperature; H1299-p53A138V at 32C, ATP luminescence viability, 24 h; Potency, µM (highest dose often 46.1 µM), for inactives: at the top dose activity change, negative = cytotoxicity, most hits filed as cytotoxic; 130,000 tested, 0.93% active; AID 924;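 also: 0% = DMSO and -100% = full killing by reference compound; nearly all actives have a fitted effect of over 55% in size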
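ATP-content luminescence (ATPlite) read-out after 24 h compound exposure at 32C in H1299-p53A138V cells (600/well). Tested up to 46 uM. Normalized to DMSO (0%) and 100 uM tamoxifen (100% killing); Hill-fit AC50.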
p53ts 39C kill – p53ts cell cytotoxicity, nonpermissive temperature. AID 902. 130,000 tested, 1.5% active. H1299-p53A138V viability at 39C, ATP luminescence, 24 h. Potency, µM (titrated, usually from 46.1 µM), inactives show at the highest dose activity change, negative = cell killing, most hits filed as cytotoxic; also: % is scaled to controls: 0 for no effect and ±100 for the full control effect; nearly all actives have a fitted effect of over 55% in size
Imprint erasure – inducers of genomic imprint erasure in mouse ES cells; mouse ES Peg3-LacZ reporter, beta-gal luminescence, 40 h; Potency, µM (doses to about 60.7 µM), inactives show at the top dose activity change, positive = activation, hits mostly activators; 110,000 tested, 0.02% active
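Gelatin-coated wells received 300 freshly trypsinized female ES cells with a Peg3LacZ-Neo reporter on the maternal allele, then incubated 40 hours at 37C. BetaGlo was added for 5 minutes at room temperature before a single luminescence read.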
Starred values were filed as active, the others as inactive; u = inconclusive; x = not tested or not shown; ! = not confirmed by another sample; [ ] = remark or other dose. A selection: hits, their analogues and other compounds. The true share with any hit is near 3.4%. Calls follow the shape of the dose curve; as a rule, active = well fitted curve in the direction sought with a large enough effect; inconclusive = small, poorly fitted or top-dose-only effect, or another doubt; inactive = no such curve, though single readings can be large; an effect the other way counts as inactive or inconclusive. Potency is read from the fitted curve at half-maximal effect.

SMILES	Luciferase inh	Tau fil binding	p53ts 32C tox	p53ts 39C kill	Imprint erasure
CCc1ccccc1NC(=O)Cn1nnc(-c2cccs2)n1	2%	30%	11%	4%	-3%
c1ccc(-c2csc(-c3nc4ccccc4[nH]3)n2)cc1	x	x	7.9µM*	16µM*	-36%
COc1ccc(N2CCN(C(=O)COc3ccc4ccccc4c3)CC2)cc1	0%	-5%	11%	4%	-9%
CCOc1ccc(-c2cc(C(=O)NCCCN3CCN(CC)CC3)c3ccccc3n2)cc1	13µM*	10%	13µM*	13µM*	-14%
CC(C)c1ccc(NC(=O)CN2C(=O)COc3ccc(S(=O)(=O)Nc4ccccc4)cc32)cc1	x	x	11%	4%	8%[10.9 µM]
Cc1cc(C(=O)CN2C(=O)C3CC=CCC3C2=O)c(C)n1-c1ccccc1 (configuration not stated)	4µM*	4%	10µM*	13µM*	-22%
Clc1ccc2[nH]c3c(c2c1)CCc1cn[nH]c1-3	-10%	16µM*	21%	2%	-5%
CCN(CC)c1cc(C)c2cc(NC(=O)c3ccc(OC)c(OC)c3)ccc2n1	x	x	-9%	-23%	-4%[10.9 µM]
CCCS(=O)(=O)c1ncc(Cl)c(C(=O)Nc2c(C(=O)Nc3ccccc3)oc3ccccc23)n1	x	x	u	6.3µM*	-39%[10.9 µM]
O=C(Nc1ccc(F)cc1)c1ncn(-c2ccccc2)n1	x	x	u	16µM*	-32%[10.9 µM]
CSc1ccc2c(c1)[C@H](N1CCN(C)CC1)Cc1ccccc1S2	-1%	-96%	25µM*!	32µM*	-20%
Cc1ccc(C(=O)Nc2nnc(SCC(=O)N3CCCc4ccccc43)s2)cc1	x	x	x	0.56µM*	x
CN(C)c1ccc(NC(=O)c2sc(SCC(=O)Nc3nccs3)nc2N)cc1	4µM*	x	x	x	x
CC(C)CC1Nc2ccc(C(=O)NCCCOC(C)C)cc2NC1=O (configuration not stated)	x	x	3%	-9%	8%[10.9 µM]
COc1ccc(-c2cc(C(F)(F)F)nc(S(=O)(=O)CCCC(=O)Nc3ccccc3C(F)(F)F)n2)cc1OC	x	x	u	5µM*	-29%[10.9 µM]
O=C(O)c1cc2c(ccc3ccccc32)o1	x	x	-6%	-15%	x
Cn1cccc1-c1nc2ccc(NC(=O)c3ccco3)cc2[nH]1	u	2%	-6%	-5%	-21%
CCOC(=O)CSc1nc(-c2ccc3c(c2)OCO3)ccc1C#N	4µM*	x	x	x	x
CCCc1nn2c(=O)cc(COC(=O)c3ccccc3NC(=O)c3ccc(OCC)cc3)nc2s1	x	x	-11%	10µM*	12%[10.9 µM]
COc1ccc(NC(=O)c2cc3nc(-c4ccc(C)c(C)c4)cc(C(F)(F)F)n3n2)cc1	x	x	-1%	10µM*	-8%[10.9 µM]
CC(=O)Nc1cccc(N(C)S(C)(=O)=O)c1	-1%	2%	3%	7%	-3%
COc1ccccc1CNc1cc(-c2ccccc2OC)ncn1	1%[2.29 µM]	420%	13µM*	u	-16%
COc1ccc(NC(=O)CN(c2ccc(C)cc2)S(=O)(=O)c2cccc3nonc23)cc1OC	x	x	3%	15%	-2%[10.9 µM]
O=C1CC(c2cccs2)Sc2nc3ccccc3n21 (configuration not stated)	16µM*	3%	-16%	-14%	-14%
CCc1cccc2nc3c(c([Si](C)(C)C)c12)Cn1c-3cccc1=O	x	16µM*	9%	3%	-14%
SMILES	Luciferase inh	Tau fil binding	p53ts 32C tox	p53ts 39C kill	Imprint erasure
CCN(CC)c1ccc2c(C)cc(=O)oc2c1	x	56%	-2%[1.84 µM]	-6%	-5%
Cc1cc(Nc2ccc(C(=O)O)c(O)c2)n2ncnc2n1	x	x	-2%	10%	16%[10.9 µM]
Cn1cc(-c2nc3cncnc3n(CCN)c2=O)c2ccccc21	-1%[11.4 µM]	90%	-19%	-26%	-13%
COc1ccccc1NC(=O)c1ccc(N)cc1	-9%	-16%	-14%	-9%	-20%
COc1cccc(-c2cn3nc4c(nc3n2)CCCC4)c1	3.2µM*	114%	5µM*	5µM*	-94%
CCC1(C)CC(=O)c2c(ccc3oc(C(=O)NCc4ccccc4)c(C)c23)O1 (configuration not stated)	x	x	-15%	-18%	12%[10.9 µM]
COc1ccc2nc(NC(=O)C3CCCN(S(=O)(=O)c4cccc5nonc45)C3)sc2c1 (configuration not stated)	-5%	10µM*	5%	-12%	-20%
C=C[C@@]1(C)CC(=O)[C@@]2(O)[C@@]3(C)[C@H](O)CCC(C)(C)[C@@H]3[C@H](O)[C@H](OC(C)=O)[C@]2(C)O1	-1%	-8%	-13%	-11%	x
O=C(O)CNC(=O)C1COc2ccccc2O1 (configuration not stated)	0%	-4%	3%	8%	-37%
O=C(Cc1ccccc1)Nc1sc2c(c1C(=O)Nc1ccccc1Cl)CCCC2	x	x	3%	14%	-18%[10.9 µM]
N#CC(C(=O)NCc1ccccc1)c1nc2ccccc2nc1N1CCCC1 (configuration not stated)	2%	61%	0%	-7%	-5%
COc1ccc(NC(=O)C2CCCNC2)cc1OCC(C)C (configuration not stated)	1%	25µM*	-11%	3%	-23%
Cc1ccc2nc(-c3cccc(N)c3)[nH]c2c1	x	x	14µM*	11µM*	x
CCc1nnc(NC(=O)c2c(OC)cccc2OC)s1	4%	-2%	6%	4%	-2%
CCS(=O)(=O)c1ncc(Cl)c(C(=O)NCc2ccccc2)n1	x	x	u	13µM*	-40%[10.9 µM]
CCOC(=O)c1sc(NC(=O)c2ccc(Br)o2)cc1C	5µM*	111%	u	u	-74%
N#Cc1cccc(-c2nc(NCc3cccnc3)c3ccccc3n2)c1	2%[2.29 µM]	25%	-1%	-13%	4%
COc1ccc(C(=O)Nc2ccc3nc(SCC(=O)N4CCOCC4)sc3c2)cc1	x	x	-6%	18%	-12%[10.9 µM]
COc1ccccc1C1C(C(=O)Nc2ccccc2)=C(C)Nc2nc(-c3ccccc3)nn21 (configuration not stated)	x	x	4%	18%	-2%[10.9 µM]
c1ccc2cc(OCc3nc4ccccc4[nH]3)ccc2c1	x	x	10µM*	13µM*	x
COc1ccc(C)cc1NC(=O)c1nnn(Cc2cccc(Br)c2)c1N	x	x	0%	-15%	-9%[10.9 µM]
COc1ccc(OC)c(S(=O)(=O)Nc2ccc(O)c3ccccc23)c1	-5%	25µM*	u	10µM*	-28%
COc1ccc(S(=O)(=O)Nc2ccc3c(c2)OCO3)cc1C(=O)O	x	x	3%	1%	x
O=C(c1ccc(Cl)cc1)N(Cc1ccco1)Cc1ccco1	x	x	8%	-22%	-11%[10.9 µM]

Screening results (PubChem BioAssay)
